Out of some 39,000 compounds screened, about 1,500 (3.8%) were called active. The sample holds actives, similar compounds and a random draw of the others, so the mix is not that of the screen.

The test relates to HSkMC (human skeletal muscle cells). As to the kind of experiment: cytotoxicity call (relative viability < 0.9). To be noted: 10 µM.
Take `Cc1ccc(-c2ccc3c(c2)O[C@H](CN(C)C(=O)Nc2ccc(C(F)(F)F)cc2)[C@H](C)CN([C@H](C)CO)S3(=O)=O)cc1`: the cytotoxicity call is “inactive”. Turning to `C[C@H](CO)N1C[C@H](C)[C@@H](CN(C)C(=O)NC2CCCCC2)Oc2c(NC(=O)C3CC3)cccc2C1=O`, the cytotoxicity call is “inactive”.

For `Cc1noc(C)c1NC(=O)N(C)C[C@@H]1Oc2ccc(NC(=O)Cn3cnnn3)cc2CC(=O)N([C@@H](C)CO)C[C@@H]1C`, the cytotoxicity call is “inactive”.

For the compound `C[C@@H]1CCCCO[C@@H](CN(C)S(=O)(=O)c2cccs2)[C@H](C)CN([C@H](C)CO)C(=O)c2cc(NC(=O)Nc3cccc4ccccc34)ccc2O1`, the cytotoxicity call was “inactive”. Take `CCS(=O)(=O)N1CC[C@]2(CC1)CN(CC1CCOCC1)[C@H](CO)c1c2c2ccc(cc2n1C)OC`: the cytotoxicity call is “inactive”.

As for `Cc1cc(C(=O)c2cc3cc(Cl)ccc3o2)ccc1Cl`, the cytotoxicity call was “inactive”. In the case of `OCCN1CCOCC1`, the cytotoxicity call is “inactive”.

With `COc1ccc(NC(=O)Nc2ccc3c(c2)C(=O)N([C@@H](C)CO)C[C@@H](C)[C@@H](CN(C)C(=O)NC2CCCCC2)OCCCC[C@@H](C)O3)cc1`, the cytotoxicity call was “active”. In the case of `C[C@H]1CN([C@@H](C)CO)C(=O)c2cccc(NC(=O)c3nc4ccccc4s3)c2O[C@@H]1CN(C)C(=O)Nc1cccc2ccccc12` it was “inactive”. `C[C@@H]1CN([C@@H](C)CO)C(=O)c2cc(NC(=O)Nc3ccc(C(F)(F)F)cc3)ccc2O[C@H]1CN(C)CC1CCCCC1`: the cytotoxicity call is “active”. Regarding `COc1ccc(CN(C)C[C@H]2OCCCC[C@H](C)Oc3ccc(NC(=O)c4ccccc4)cc3C(=O)N([C@H](C)CO)C[C@@H]2C)cc1`, the cytotoxicity call was “inactive”. On to `C[C@H]1CN([C@@H](C)CO)C(=O)c2cc(NS(=O)(=O)c3ccc(F)cc3)ccc2O[C@H]1CN(C)S(=O)(=O)c1ccccc1`, for which the cytotoxicity call was “inactive”.

For `CC(C)=CCCC(C)=CCO`, the cytotoxicity call is “inactive”. As to `CCOC(=O)c1c(CN2CCN(c3ccc(C)cc3)CC2)n(-c2ccccc2)c2cc(Br)c(OC)cc12`, the cytotoxicity call is “inactive”. Regarding `COc1ccc(S(=O)(=O)N2c3ccc(Cl)cc3[C@](O)(c3ccccc3Cl)[C@@H]2C(=O)N2CCC[C@H]2C(N)=O)cc1OC`, the cytotoxicity call was “inactive”.

For `C[C@@H]1CN([C@H](C)CO)C(=O)Cc2cc(NC(=O)Nc3ccc(C(F)(F)F)cc3)ccc2O[C@H]1CN(C)C(=O)NC1CCCCC1`, the cytotoxicity call was “inactive”. The entry for `C[C@H]1CN([C@@H](C)CO)C(=O)Cc2cc(NC(=O)Nc3ccc(Cl)c(Cl)c3)ccc2O[C@H]1CN(C)S(=O)(=O)c1ccc(Oc2ccccc2)cc1` is “inactive”; for `CCS(=O)(=O)NCC[C@@H]1CC[C@@H](NC(=O)Cc2ccccn2)[C@H](CO)O1` it is “inactive”; for `O=C(C[C@H]1CC[C@@H]2[C@H](COC[C@H](O)CN2S(=O)(=O)c2ccc(Cl)cc2)O1)NCCN1CCCC1` it is “inactive”. In the case of `Cn1cnc(CCNC(=O)C[C@H]2CC[C@H]3[C@@H](COC[C@H](O)CN3C(=O)Nc3ccc(C(F)(F)F)cc3)O2)c1` it was “inactive”; in that of `C[C@H](CO)N1C[C@H](C)[C@@H](CN(C)Cc2ccc(C(F)(F)F)cc2)Oc2ccc(NC(=O)Nc3ccc(C(F)(F)F)cc3)cc2C1=O`, “inactive”. The entry for `C[C@@H]1CN([C@@H](C)CO)C(=O)c2cccc(NC(=O)C3CCCCC3)c2O[C@H]1CN(C)Cc1ccc(C(F)(F)F)cc1` is “inactive”; for `O=C(O)[C@@H]1CCCNC1` it is “inactive”. As for `CC(=O)Oc1ccccc1C(=O)Nc1ncc([N+](=O)[O-])s1`, the cytotoxicity call is “active”. As for `C[C@H]1CN([C@@H](C)CO)C(=O)c2cc(C#Cc3ccccn3)cnc2O[C@H]1CN(C)C(=O)CCN1CCCCC1`, the cytotoxicity call is “inactive”.

Turning to `C=CC[C@@H](CC(=O)N(CCO)Cc1ccccc1)C(=O)N[C@@H](COC(=O)[C@H](CC=C)CC(=O)OC(C)(C)C)Cc1c[nH]c2ccccc12`, the cytotoxicity call was “inactive”. In the case of `Cc1noc(C)c1S(=O)(=O)Nc1ccc2c(c1)C(=O)N([C@H](C)CO)C[C@@H](C)[C@H](CN(C)S(=O)(=O)c1cn(C)cn1)OCCCC[C@@H](C)O2` it was “inactive”; in that of `CC(C)(ON=C(C(=O)NC1C(=O)N2C(C(=O)[O-])=C(C[n+]3ccccc3)CSC12)c1csc(N)n1)C(=O)O` (centres undefined), “inactive”; in that of `CC(C)NC(=O)Nc1ccc2c(c1)C(=O)N([C@H](C)CO)C[C@@H](C)[C@H](CN(C)S(C)(=O)=O)OCCCC[C@@H](C)O2`, “inactive”. The entry for `C[C@@H]1CCCCO[C@H](CN(C)S(=O)(=O)c2ccccc2)[C@@H](C)CN([C@@H](C)CO)C(=O)c2cc(NC(=O)C3CCCCC3)ccc2O1` is “inactive”; for `C[C@@H]1CN([C@@H](C)CO)C(=O)c2cc(NC(=O)NC3CCCCC3)ccc2O[C@@H](C)CCCCO[C@H]1CN(C)C(=O)Cc1ccccc1` it is “inactive”. As for `C[C@@H]1CN([C@H](C)CO)C(=O)CCCn2nncc2CO[C@@H]1CN(C)S(=O)(=O)c1ccc(-n2cccn2)cc1`, the cytotoxicity call is “inactive”. On to `COc1ccc(S(=O)(=O)Nc2ccc3c(c2)C(=O)N([C@@H](C)CO)C[C@H](C)[C@H](CN(C)S(C)(=O)=O)OCCCC[C@@H](C)O3)cc1`, for which the cytotoxicity call is “inactive”. Consider `C[C@@H]1CCCCO[C@@H](CN(C)C(=O)c2ccccc2)[C@@H](C)CN([C@H](C)CO)C(=O)c2cc(NS(=O)(=O)c3ccc(Cl)cc3)ccc2O1`, for which the cytotoxicity call was “inactive”.

Consider `C[C@@H]1CCCCO[C@H](CN(C)CC2CCCCC2)[C@H](C)CN([C@H](C)CO)C(=O)c2cc(NC(=O)c3ccccc3)ccc2O1`, for which the cytotoxicity call is “inactive”. The entry for `C[C@H](CO)N1C[C@H](C)[C@H](CN(C)C(=O)Nc2ccc(C(F)(F)F)cc2)Oc2ccc(NC(=O)Nc3ccc(C(F)(F)F)cc3)cc2CC1=O` is “active”; for `C=CCC[C@@H](Cc1ccc(F)cc1)C(=O)OC[C@H]1CCCN1C(=O)[C@H](CC=C)CC(=O)N(CCO)Cc1ccccc1` it is “inactive”; for `C[C@@H]1CN([C@H](C)CO)C(=O)c2cccc(NC(=O)Nc3ccccc3)c2O[C@@H]1CN(C)Cc1ccc(C(F)(F)F)cc1` it is “inactive”. In the case of `C[C@@H]1CN([C@@H](C)CO)C(=O)Cc2cc(NS(=O)(=O)c3cccs3)ccc2O[C@H]1CN(C)Cc1ccc(Cl)c(Cl)c1` it was “inactive”.

On to `C=CCN1C(=O)[C@]2(O[C@H](CCO)[C@@H]([Si](C)(C)c3ccc(OC)cc3)[C@@H]2C)c2cc(N(C=O)c3ccccc3)ccc21`, for which the cytotoxicity call is “active”. In the case of `C[C@H]1CN([C@@H](C)CO)C(=O)c2cc(NS(=O)(=O)c3ccc(Cl)cc3)ccc2O[C@@H]1CN(C)Cc1ccc(-c2ccccc2)cc1` it was “inactive”; in that of `C[C@@H]1CCCCO[C@H](CN(C)Cc2ccc(Cl)c(Cl)c2)[C@H](C)CN([C@@H](C)CO)C(=O)c2cc(NC(=O)c3ccccc3)ccc2O1`, “inactive”; in that of `COCC(=O)Nc1ccc2c(c1)OC[C@@H](C)N(C(=O)c1ccccc1F)C[C@H](C)[C@@H](OC)CN(C)C2=O`, “inactive”. `C[C@@H]1CN([C@@H](C)CO)C(=O)c2cccc(NC(=O)Nc3ccc4c(c3)OCO4)c2O[C@H]1CN(C)Cc1ccc(C(F)(F)F)cc1`: the cytotoxicity call was “active”.

The values above are taken from the antibiotic and cytotoxicity screens of Wong et al. (2023).
